Bioassay records deposited in PubChem BioAssay by National Center for Advancing Translational Sciences (NCATS).
Most compounds without a hit are left out; they make up all but 11% or so of the library.
NS1 inh: influenza NS1 inhibition. Potency, µM (series often up to 46.1 µM). 270,000 compounds, 0.4% hits; calls by dose curve; note: actives are rising curves; nearly all actives have a fitted effect of over 50% in size
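S. cerevisiae expressing influenza A NS1, grown in glucose, washed, then diluted 1:100 into pH 6.0 -URA galactose medium with 23 nl compound. Growth recovery read as OD600; NS1-free strain serves as control.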
Pf growth 48h: inhibits P. falciparum growth in the first generation, 48 h. P. falciparum luciferase growth in erythrocytes, 48 h. Potency, µM (titrated, usually from 28.7 µM), most hits filed as inhibitors. 310,000 compounds, 5.9% hits. AID 504832
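Luminescence readout; reporter = integrated firefly luciferase in P. falciparum. RBC culture at 2% hematocrit, 0.1% parasitemia final, 37 C/5% CO2; decreased signal taken as growth inhibition.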
AMA1-RON2 inh: inhibitors of Plasmodium falciparum AMA1-RON2 interaction; AlphaScreen AMA1-biotinylated RON2 peptide binding; 360,000 compounds, 0.2% hits; Potency, µM (highest dose often 58.2 µM), most hits filed as inhibitors; AID 720542; note: nearly all actives have a fitted effect of over 45% in size
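AMA1 (3D7) with his tag at 25 nM final met compounds first, then biotinylated RON2 peptide at 25 nM; detection used donor plus acceptor beads, 10 µg/mL apiece, read by AlphaScreen after 30 min at room temperature.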
Pf growth 96h: inhibits malaria parasite growth, 96 h; Potency, µM (highest dose often 28.7 µM), hits mostly inhibitors; 320,000 compounds, 6.9% hits; AID 504834; P. falciparum luciferase reporter growth, 96 h
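Cell-based qHTS: luciferase-tagged P. falciparum in erythrocytes (2% hematocrit, 0.05% parasitemia final) incubated with compounds for 96 hours, 37 C, 5% CO2; luciferase detection reagent then added and luminescence measured.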
Sm TGR inh: inhibitors of Schistosoma mansoni thioredoxin glutathione reductase; Q962Y6; purified TGR, DTNB reduction, TNB absorbance 405 nm; Potency, µM (titrated, usually from 114 µM), usual class: inhibitors; 360,000 compounds, 3% hits; note: nearly all actives have a fitted effect of over 60% in size
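TGR 20 nM + NADPH 100 uM (dispensed conc.), cpd preinc 15 min RT; start with NADPH (500 uM addition) then DTNB (15 mM addition). Kinetic TNB absorbance, 405 nm filter. Four-parameter Hill fit across titration.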
Numbers stand for hits; - = inactive; ? = inconclusive; . = no result shown; [ ] = remark or other dose. Unless noted, calls come from the whole dose curve; as a rule, active = well fitted curve in the direction sought with a large enough effect; inconclusive = small, poorly fitted or top-dose-only effect, or another doubt; inactive = no such curve, though single readings can be large; an effect the other way counts as inactive or inconclusive.

SMILES	NS1 inh	Pf growth 48h	AMA1-RON2 inh	Pf growth 96h	Sm TGR inh
NC(=O)C1=C[C@@H](c2csc3ccccc23)C[C@@H](OCCCCO)O1	-	-	-	-	-
CC(Cl)C(=O)Nc1c2c(nn1-c1ccccc1)CSC2 (centres undefined)	-	-	-	-	-
CCCOC(C(=O)OC1CCN(C)CC1)(c1ccccc1)c1ccccc1	.	12µM	.	12µM	.
O=C(Cn1nc(-c2ccco2)ccc1=O)Nc1cc(C(F)(F)F)ccc1Cl	-	-	-	-	50.1µM
COc1ccc(OCC(NS(=O)(=O)c2ccc(-n3cnnn3)cc2)C(C)C)cc1 (centres undefined)	-	?	-	-	-
CCC(=O)Nc1c2c(nn1-c1ccccc1)CSC2	-	-	-	-	50µM
Cc1ccc(-c2nnc(-c3ccc(Br)cc3)o2)o1	-	-	-	2.6µM	-
Cc1ccc(C)n1C(CC(=O)O)c1ccc(C#N)cc1 (centres undefined)	-	-	-	?	39.8µM
CC(=O)Nc1ccc(OCC(O)CN2CCN(c3cccc(Cl)c3)CC2)cc1 (centres undefined)	-	?	-	10µM	-
Cc1ccnc(Sc2ccc([N+](=O)[O-])cn2)n1	-	?	-	13.1µM	-
Cc1ccc(/C=C(\C#N)c2nc3ccccc3[nH]2)s1	-	?	-	1.65µM	-
CCCCCCC(NC(=O)Cc1ccc2ccccc2c1)C(=O)O (centres undefined)	.	.	-	.	.
Cc1ccc(S(=O)(=O)c2cc3c(=O)n4ccccc4nc3n(CCCN3CCOCC3)c2=N)cc1C	-	?	-	?	-
COc1cc(C(=O)Nc2nc3ccccc3[nH]2)cc(OC)c1OC	-	?	-	9.3µM	-
Cc1onc(-c2cccc(Cl)c2Cl)c1C(=O)O/N=C(\N)c1ccc([N+](=O)[O-])o1	-	?	-	10.4µM	?
O=S1(=O)NC2c3ccccc3CC2O1 (centres undefined)	-	-	-	-	25µM
COc1ccc(C2=NOC(Cn3nc(-c4ccccc4)cc3C(=O)NCc3ccc(C)cc3)C2)cc1 (centres undefined)	.	.	-	.	.
CCC(C)n1c(=O)c(C(=O)Nc2ccccc2S(N)(=O)=O)c(O)c2ccccc21 (centres undefined)	-	-	-	9.3µM	-
O=C(CCCc1nc(-c2ccco2)no1)Nc1ccccc1[N+](=O)[O-]	.	.	.	.	-
Oc1ccc(CNc2ccc(F)cc2)c2cccnc12	-	?	?	?	?
O=C(c1ccc(S(=O)(=O)N2CCCC2)cc1)N1CCC(CN2C(=O)c3cccc4cccc(c34)C2=O)CC1	-	12µM	-	1.3µM	-
CCOC(=O)C1(Cc2cccc(OC)c2)CCCN(C(=O)c2cc(C)[nH]n2)C1 (centres undefined)	-	-	-	-	-
Cn1cccc1Cc1nnc(SCC(=O)N2CCc3ccccc32)n1CCc1ccccc1	-	13µM	-	?	-
CSCCC(NC(=O)c1ccccc1)C(=O)Nc1ccc(C)cc1 (centres undefined)	?	-	-	-	-
Cc1ccc(S(=O)(=O)N(C)C)cc1NC(=O)CN1C(=O)NC2(CCc3ccccc32)C1=O (centres undefined)	.	.	-	.	.
SMILES	NS1 inh	Pf growth 48h	AMA1-RON2 inh	Pf growth 96h	Sm TGR inh
COc1ccc(NC(=O)c2ccc(COc3ccc(C)cc3)o2)cc1	-	-	-	5.22µM	-
Cc1ccccc1NS(=O)(=O)c1ccc(NC(=O)c2nc3ncccn3n2)cc1	?	.	-	?	-
CCOC(=O)c1c(C=O)c(C)n(Cc2ccccc2Cl)c1C	-	3.3µM	-	.	-
OCCN(CC#CCn1c2ccccc2c2ccccc21)CCO	-	-	-	-	-
CNc1ccccc1C(C)(C)c1cc(-c2cccc(OC)c2)no1	.	?	-	?	-
COc1cccc(CC(NC(C)=O)C(=O)NC2CCN(c3c(Cc4ccccc4)c(C)nc4ncnn34)CC2)c1OC (centres undefined)	-	5.86µM	-	?	-
Cc1cnc(C(=O)Nc2ccccc2C(=O)N2CCOCC2)cn1	-	-	-	3.7µM	-
COc1cc(C(=O)OCC(=O)Nc2ccc(S(=O)(=O)N3CCCC3)cc2)cc(OC)c1OC	.	.	-	.	.
CC(=O)Nc1ccc(N/C(N)=N/c2nc(C)cc(C)n2)cc1	.	?	-	?	-
Cc1ccc(O)c(-c2n[nH]c3c2C(c2ccccc2F)N(Cc2ccco2)C3=O)c1 (centres undefined)	.	.	.	.	-
COc1ccc(CCNC(=O)c2ccc(SC)cc2OC)cc1	-	?	-	2.6µM	-
COc1ccc(NS(=O)(=O)c2cc(OCC(N)=O)c(C)cc2Cl)cc1	-	10.4µM	-[2.32 µM]	2.08µM	-
COC(=O)CSc1nnc(CSc2nc(C)cc(C)n2)n1Cc1ccco1	-	-	-	.	40µM
CC(=O)N(CCC(c1ccccc1)c1ccco1)Cc1cccs1 (centres undefined)	-	-	-	-	11.2µM
CCOc1ccccc1N(CC(=O)Nc1c(C)n(C)n(-c2ccccc2)c1=O)S(=O)(=O)c1ccccc1	.	?	-	?	-
COc1ccc(CC2C(=O)N(C)C(=O)N(C)C2=O)c(OC)c1	-	-	-	.	?
Cc1sc(NC(=O)c2ccco2)c(C(c2cccnc2)N2CCC(C)CC2)c1C (centres undefined)	-	1.85µM	-	.	17.8µM
CC[C@]1(C(=O)OC)[C@H]2C(=O)N(C)C(=O)[C@H]2[C@H]2CN=C(SCc3ccc(C(=O)OC)cc3)N21	.	.	-	.	.
CCOc1ccc(NC2=C(OC)C(=O)c3ccccc3C2=O)cc1	-	1.17µM	8.91µM	1.17µM	-
Cc1oc(/N=C/c2ccc(O)cc2O)c(C#N)c1C	.	-	-	-	50.1µM
CCCN1CCN(C2CCCCC2NS(=O)(=O)c2ccc(Cl)cc2)CC1 (centres undefined)	-	-	-	-	-
OC(COCc1ccccc1)CN1CCCCC1 (centres undefined)	-	-	-	-	-
O=C(CS(=O)(=O)c1cccc2nsnc12)NCc1ccc(Cl)cc1	.	.	.	.	-
Fc1cccc(CSc2ccc(-c3ccco3)nn2)c1	-	-	-	-	31.6µM
